# In PubChem BioAssay (Tox21):
# Results filed as inconclusive are left out. Where a call stands in place of a potency, no number is given. Activity calls are given as the source filed them. Unless noted, the call rests on the fitted dose curve; in most records, active means well fitted cell-killing curve with a large enough effect in the repeat runs; inconclusive means weak or mixed curves, or effect the other way; inactive means no such curve, though single readings can be large or run the other way.
# Molecular target: Progesterone receptor (Homo sapiens) (UniProt P06401)
# Sequence (P06401 whole entry, looked up): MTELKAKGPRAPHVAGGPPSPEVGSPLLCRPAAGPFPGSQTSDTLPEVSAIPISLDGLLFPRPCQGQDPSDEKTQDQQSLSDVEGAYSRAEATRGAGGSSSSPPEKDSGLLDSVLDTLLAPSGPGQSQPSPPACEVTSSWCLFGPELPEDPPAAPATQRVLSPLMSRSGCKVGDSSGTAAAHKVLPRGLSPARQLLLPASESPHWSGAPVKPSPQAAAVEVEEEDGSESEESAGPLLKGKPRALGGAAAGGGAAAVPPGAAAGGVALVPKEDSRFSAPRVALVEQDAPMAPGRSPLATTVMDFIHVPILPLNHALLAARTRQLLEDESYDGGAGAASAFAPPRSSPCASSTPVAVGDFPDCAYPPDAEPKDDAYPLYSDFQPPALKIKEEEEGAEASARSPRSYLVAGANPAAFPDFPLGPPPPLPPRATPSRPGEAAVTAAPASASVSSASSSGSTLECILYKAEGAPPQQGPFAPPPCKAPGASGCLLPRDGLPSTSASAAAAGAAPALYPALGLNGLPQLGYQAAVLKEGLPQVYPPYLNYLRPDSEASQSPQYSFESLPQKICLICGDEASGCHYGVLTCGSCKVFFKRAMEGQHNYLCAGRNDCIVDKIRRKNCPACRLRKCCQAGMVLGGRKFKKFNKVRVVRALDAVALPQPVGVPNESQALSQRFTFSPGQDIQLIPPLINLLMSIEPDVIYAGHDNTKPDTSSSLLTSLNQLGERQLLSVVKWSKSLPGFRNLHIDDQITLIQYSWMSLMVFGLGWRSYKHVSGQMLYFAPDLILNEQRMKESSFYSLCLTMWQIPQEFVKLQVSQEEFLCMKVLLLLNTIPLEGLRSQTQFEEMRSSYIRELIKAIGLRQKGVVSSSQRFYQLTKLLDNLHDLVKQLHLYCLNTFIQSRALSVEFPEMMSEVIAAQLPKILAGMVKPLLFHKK
# Assay: qHTS assay to identify small molecule antagonists of the progesterone receptor (PR) signaling pathway (AID 1346795; active means well fitted inhibition curve with a large enough effect in the signal ratio in the repeat runs, not every such curve was filed as active; the % refers to the signal ratio)
# Conditions: PR-UAS-bla HEK293T, beta-lactamase FRET ratio, 16 h; series mostly up to 92.4 µM
# Procedure, shortened: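 Beta-lactamase reporter, HEK293T PR-UAS-bla line; 2% charcoal-stripped FBS; 6 hr pre-incubation, 37C/5% CO2. Compound + R5020 1 nM final, 16 hr. LiveBLAzer B/G FRET substrate, 2 hr RT; fluorescence intensity read.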
SMILES,Potency,"activity change, negative = inhibition"
CCCc1nn(C)c2c(=O)[nH]c(-c3cc(S(=O)(=O)N4CCN(C)CC4)ccc3OCC)nc12,inactive,
CCOC(=O)COc1cc(-n2ncc(C(F)(F)F)c(C)c2=O)c(F)cc1Cl,inactive,
CN(C)C(=O)Oc1ccc[n+](C)c1,inactive,
CCC(=O)OCc1ccccc1,inactive,
CCN1C=CN(C)C1C (stereo unspecified),inactive,
C1CCC2(CCCCO2)OC1,inactive,
CCC(C(=O)NC(=O)NC(C)=O)c1ccccc1 (stereo unspecified),inactive,
CC(=O)N[C@H]1[C@H]([C@H](O)[C@H](O)CO)OC(C(=O)O)=C[C@@H]1N=C(N)N,inactive,
Cc1c(N)c(=O)n(-c2ccccc2)n1C,inactive,
CN(C)CCN(C)CCN(C)C,inactive,
CCCO[Si](OCCC)(OCCC)OCCC,inactive,
CN1CCC(=C2c3ccccc3CCc3cccnc32)CC1,inactive,
CCO[Si](OCC)(OCC)c1ccccc1,inactive,
COc1ccccc1OCC1CNC(=O)O1 (stereo unspecified),inactive,
C[C@@H]1CCC[C@H](C)N1,inactive,
CN1CCN(c2cc3c(nn2)Oc2ccccc2N3C)CC1,,15.6% [at 18.9 µM] (inactive)
Cc1coc2ccccc2c1=O,inactive,
CCCCCCCCCCCCSC,inactive,
C=CC(C)(CCC=C(C)C)OC(=O)CC (stereo unspecified),inactive,

SMILES,Potency,"activity change, negative = inhibition"
CN1[C@@H]2CC[C@H]1CC(OC(=O)C(O)c1ccccc1)C2 (stereo partly specified),inactive,
COc1ccnc(CS(=O)c2nc3cc(OC(F)F)ccc3[nH]2)c1OC (stereo unspecified),inactive,
C[C@H]1[C@H](NC(=O)/C(=N/OC(C)(C)C(=O)O)c2csc(N)n2)C(=O)N1S(=O)(=O)O (stereo in doubt),inactive,
CC(C)C[C@@H](N)C(=O)O,,12.3% [at 18.9 µM] (inactive)
CCOC(=O)C(=O)CCCCCCl,inactive,
CO[C@@]1(NC(=O)C(C(=O)O)c2ccc(O)cc2)C(=O)N2C(C(=O)O)=C(CSc3nnnn3C)CO[C@@H]21 (stereo partly specified),inactive,
c1ccc2sc(SN3CCOCC3)nc2c1,inactive,
Cc1cccc(C)c1NC(=O)CC12CCCN1CCC2,inactive,
CCCCCC(=O)OCCc1ccccc1,inactive,
C[N+]1(C)[C@@H]2CC(OC(=O)[C@H](CO)c3ccccc3)C[C@H]1[C@@H]1O[C@@H]12 (stereo partly specified),inactive,
CC(C)[C@H]1CC[C@@H](C)CC1=O,inactive,
CCC(C)(CCCC(C)C)OC(C)=O (stereo unspecified),inactive,
NC(=O)N[C@@H](CCC(=O)O)C(=O)O,inactive,
C=CCCC(=O)O,inactive,
C=CCCCCCCCCC(=O)OCC,inactive,
CO[Si](C)(OC)c1ccccc1,inactive,
CCC(C)(CN(C)C)OC(=O)c1ccccc1 (stereo unspecified),inactive,
C=CC(=O)OCCCl,inactive,
CC(C)(C#N)Nc1nc(Cl)nc(NC2CC2)n1,inactive,

# Tested on: not listed separately
# Assay: qHTS assay to identify small molecule antagonists of the progesterone receptor (PR) signaling pathway - cell viability counter screen (AID 1346798); further: nearly all actives have a fitted effect of over 50% in size
# Conditions: PR-UAS-bla HEK293T viability, CellTiter-Glo luminescence, 16 h; series mostly up to 92.4 µM
# Procedure, shortened: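 Luminescence readout (CellTiter-Glo, 30 min, RT) of viability in PR-UAS-bla HEK293T cells exposed to compound and R5020 agonist for 16 hr at 37C, 5% CO2; run in the same wells as the beta-lactamase reporter read.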
SMILES,Potency,"activity change, negative = cytotoxicity"
CCCc1nn(C)c2c(=O)[nH]c(-c3cc(S(=O)(=O)N4CCN(C)CC4)ccc3OCC)nc12,inactive,
CCOC(=O)COc1cc(-n2ncc(C(F)(F)F)c(C)c2=O)c(F)cc1Cl,inactive,
CN(C)C(=O)Oc1ccc[n+](C)c1,inactive,
CCC(=O)OCc1ccccc1,inactive,
CCN1C=CN(C)C1C (stereo unspecified),inactive,
C1CCC2(CCCCO2)OC1,inactive,
CCC(C(=O)NC(=O)NC(C)=O)c1ccccc1 (stereo unspecified),inactive,
CC(=O)N[C@H]1[C@H]([C@H](O)[C@H](O)CO)OC(C(=O)O)=C[C@@H]1N=C(N)N,inactive,
Cc1c(N)c(=O)n(-c2ccccc2)n1C,inactive,
CN(C)CCN(C)CCN(C)C,inactive,
CCCO[Si](OCCC)(OCCC)OCCC,inactive,
CN1CCC(=C2c3ccccc3CCc3cccnc32)CC1,inactive,
CCO[Si](OCC)(OCC)c1ccccc1,inactive,
COc1ccccc1OCC1CNC(=O)O1 (stereo unspecified),inactive,
C[C@@H]1CCC[C@H](C)N1,inactive,
CN1CCN(c2cc3c(nn2)Oc2ccccc2N3C)CC1,,-18% [at 18.9 µM] (inactive)
Cc1coc2ccccc2c1=O,inactive,
CCCCCCCCCCCCSC,inactive,
C=CC(C)(CCC=C(C)C)OC(=O)CC (stereo unspecified),inactive,

SMILES,Potency,"activity change, negative = cytotoxicity"
CN1[C@@H]2CC[C@H]1CC(OC(=O)C(O)c1ccccc1)C2 (stereo partly specified),inactive,
COc1ccnc(CS(=O)c2nc3cc(OC(F)F)ccc3[nH]2)c1OC (stereo unspecified),inactive,
C[C@H]1[C@H](NC(=O)/C(=N/OC(C)(C)C(=O)O)c2csc(N)n2)C(=O)N1S(=O)(=O)O (stereo in doubt),inactive,
CC(C)C[C@@H](N)C(=O)O,,-9.21% [at 18.9 µM] (inactive)
CCOC(=O)C(=O)CCCCCCl,inactive,
CO[C@@]1(NC(=O)C(C(=O)O)c2ccc(O)cc2)C(=O)N2C(C(=O)O)=C(CSc3nnnn3C)CO[C@@H]21 (stereo partly specified),inactive,
c1ccc2sc(SN3CCOCC3)nc2c1,inactive,
Cc1cccc(C)c1NC(=O)CC12CCCN1CCC2,inactive,
CCCCCC(=O)OCCc1ccccc1,inactive,
C[N+]1(C)[C@@H]2CC(OC(=O)[C@H](CO)c3ccccc3)C[C@H]1[C@@H]1O[C@@H]12 (stereo partly specified),inactive,
CC(C)[C@H]1CC[C@@H](C)CC1=O,inactive,
CCC(C)(CCCC(C)C)OC(C)=O (stereo unspecified),inactive,
NC(=O)N[C@@H](CCC(=O)O)C(=O)O,inactive,
C=CCCC(=O)O,inactive,
C=CCCCCCCCCC(=O)OCC,inactive,
CO[Si](C)(OC)c1ccccc1,inactive,
CCC(C)(CN(C)C)OC(=O)c1ccccc1 (stereo unspecified),inactive,
C=CC(=O)OCCCl,inactive,
CC(C)(C#N)Nc1nc(Cl)nc(NC2CC2)n1,inactive,
